Compounds with a hit are over-represented: about 2.8% of the library has one in this group of screens.
Wnt bcat act: Wnt/beta-catenin pathway activation; Wnt/beta-catenin reporter cell assay, activator, plate reader; actives 1.2% (n = 300,000); activation, % at 9.35 µM; in the data active = activation above about 30%, passing the limit was not always enough; inconclusive = no clear call, values can overlap the other calls
esBAF inh: inhibitors of esBAF chromatin remodeling in mouse ES cells; reporter increase, % at 12.5 µM; actives 2% (n = 350,000); Bmi1-luciferase knock-in reporter, 24 h; 100% = twice the neutral-well signal; in the data active = activation above about 40%; inconclusive = no clear call, values can overlap the other calls;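 note: a rise in the Bmi1 reporter signal indicates esBAF inhibition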
FXN GAA850 act: frataxin GAA850 promoter activation | HEK293 lucGAA850 FXN promoter luciferase reporter, 24 h; percent of 10 µM SAHA response | activation, % at 6 µM | actives 0.56% (n = 360,000) | AID 540364;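 active = activation above the average of all compounds screened plus 3 SD, cutoff fixed separately per campaign, cut at about 7.5% in these data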
MITF TRPM1 HTS: activators of MITF-driven TRPM1 promoter activity in SK-MEL-5 cells; SK-MEL-5 TRPM1-promoter luciferase, 24 h; % of positive control, neutral wells = 0; activation, % at 12.5 µM; actives 0.75% (n = 300,000); AID 588334;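 active = mean activation of at least 80% with every replicate also reaching 80%; inconclusive = mean reaches 80% but some replicate falls short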
Ring1 derepress: confirmation of esBAF inhibitors: Ring1 de-repression in mouse ESCs; shares compounds with esBAF inh; fold change at 33 µM; mouse ESC E14, Ring1 mRNA RT-qPCR fold change; AID 743176; 550 tested, under 10 active;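 active = Ring1 gene expression raised more than 2-fold over untreated cells in both replicates at either tested dose; inconclusive = only one replicate above 2-fold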;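 note: Ring1 transcript normalised to actin housekeeping signal by TaqMan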
esBAF Fgf4 qPCR: confirmation of esBAF inhibitors: Fgf4 repression in mouse ESCs. AID 743177. Fgf4 expression fold change at 33 µM. actives 4% (n = 550). mouse ESC E14, Fgf4 mRNA qPCR fold change; hits give low values. shares compounds with esBAF inh;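 active = Fgf4 expression under 0.8 fold of control in both repeat measurements at one or both tested doses; inconclusive = under 0.8 fold in just a single repeat measurement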;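 note: Fgf4 transcript normalised to actin in duplex TaqMan qPCR; cells exposed to compound for 24 h before lysis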
esBAF Bmi1 qPCR: confirmation of esBAF inhibitors: Bmi1 de-repression in mouse ESCs | shares compounds with esBAF inh | mouse ESE14 ES cells, Bmi1 mRNA qPCR fold; hits give high values | fold change at 33 µM | 550 tested, under 10 active;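 active = Bmi1 expression fold change above 6 at either tested concentration, seen in replicate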;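 note: higher fold means more Bmi1 de-repression and stronger esBAF inhibition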
A549 tox SP: A549 cell cytotoxicity; plate reader; cell viability change % (negative = cytotoxic), % at 25 µM, hits read low; AID 743188; shares compounds with esBAF inh; 550 tested, under 10 active; call rule not given here
HepG2 cytotox SP: cytotoxicity in HepG2 cells; AID 743189; actives 4% (n = 550); plate reader; hits give low values; activity change, negative = inhibition, % at 25 µM; shares compounds with esBAF inh; in the data active = activity change below about -50%
HEK293 cytotox SP: cytotoxicity in HEK293 cells; actives 3% (n = 550); shares compounds with esBAF inh; plate reader; activity change, negative = inhibition, % at 25 µM, hits read low; in the data active = activity change below about -38%, passing the limit was not always enough
Hits are given with their value; - = inactive; ? = inconclusive; . = not tested or not shown.

SMILES | Wnt bcat act | esBAF inh | FXN GAA850 act | MITF TRPM1 HTS | Ring1 derepress | esBAF Fgf4 qPCR | esBAF Bmi1 qPCR | A549 tox SP | HepG2 cytotox SP | HEK293 cytotox SP
O=C(Nc1ccc(F)cc1)c1ccccc1F | - | 85.1 | - | 81.7 | - | - | - | - | - | -
c1ccc(-c2cnnc(N3CCCCC3)n2)cc1 | - | 55 | - | 86 | - | - | - | - | - | -
CCCC(=O)Nc1ccc2c(c1)C(=O)N(C)[C@H]1CC[C@H](CC(=O)Nc3cn(C)nc3C)O[C@H]1CO2 | . | - | . | . | . | . | . | . | . | .
COc1ccc2sc(-c3ccc(S(C)(=O)=O)cc3)c(-c3ccc(SC)cc3)c2c1 | - | - | - | - | . | . | . | . | . | .
Cc1ccc(O)c(C(=O)CC(=O)c2ccccc2Cl)c1 | - | . | - | - | . | . | . | . | . | .
O=c1sc(N2CCN(c3ccc(F)cc3)CC2)nc2ccsc12 | - | 62 | - | . | - | - | - | - | - | -
Clc1cccc2sc(N3CCCCC3)nc12 | . | 61.1 | - | . | - | - | - | - | - | -
O=C(NC1CCCC1)c1cc(-c2ccc(Cl)c(Cl)c2)on1 | - | 64.3 | - | 106.7 | - | - | - | - | - | -
O=C(c1ccccc1F)N1C[C@H]2[C@@H](c3ccccc31)[C@@H](CO)N2C(=O)c1ccccc1 | . | - | . | . | . | . | . | . | . | .
C[C@@H]1CN([C@@H](C)CO)C(=O)c2cc(NC(=O)CCC(F)(F)F)ccc2O[C@@H](C)CCCCO[C@@H]1CN(C)C(=O)Nc1ccc(C(F)(F)F)cc1 | . | - | . | . | . | . | . | . | . | .
COc1ccc(C=NNC(=S)Nc2ccc(F)cc2)cc1OC | - | - | - | - | . | . | . | . | . | .
Oc1ccc(-c2nccc(-c3ccccn3)n2)cc1 | - | 60 | - | 101 | - | - | - | - | - | -
c1ccc(Nc2nc(-c3ccncc3)cs2)cc1 | . | 58.9 | - | 143.6 | - | - | - | - | - | -
Cn1c2ccccc2c2cc(/C=N/NC(=O)c3ccc(O)cc3O)ccc21 | . | . | - | - | . | . | . | . | . | .
O=[N+]([O-])c1ccccc1/C=N/N1CCN(Cc2ccccc2)CC1 | - | ? | - | - | . | . | . | . | . | .
Nc1nc(SCc2ccccc2)c2ncn(C3CCCCC3)c2n1 | - | 84.6 | - | - | - | 0.78 | - | - | - | -
CN1C(=O)c2cc(NC(=O)Cc3ccccc3)ccc2OC[C@H]2O[C@H](CC(=O)NC3CCC3)CC[C@@H]21 | . | - | . | . | . | . | . | . | . | .
CNc1cncc(-c2cccc(OC)c2F)n1 | - | 63 | - | . | - | ? | - | - | - | -
CC(=O)Nc1ccc(-c2nc3c(C)cccc3[nH]2)cc1 | 47.7 | 60.1 | - | . | - | - | - | - | - | -
O=C(Cc1ccccn1)N[C@H]1CC[C@@H](CCNC(=O)c2cc(Cl)cc(Cl)c2)O[C@H]1CO | . | - | . | . | . | . | . | . | . | .
C[C@H](CO)N1C[C@H](C)[C@H](CN(C)S(C)(=O)=O)OCCCC[C@H](C)Oc2ccc(NC(=O)CCC(F)(F)F)cc2C1=O | . | - | . | . | . | . | . | . | . | .
COc1ccc(CNC(=O)c2ccc(-c3ccccc3)cc2)cc1 | . | 62 | - | - | - | - | - | - | - | -
CCN1C(=O)C(=CC=CN(C)c2ccccc2)SC1=S | - | 84 | - | . | - | - | - | - | - | -
CC(O)(c1ccccc1)c1nc(-c2cccc(C(=O)O)c2)cs1 (configuration not stated) | - | 69 | - | . | - | - | - | - | - | -
O=C(N/N=C/c1cnc2ccccc2n1)c1cccc(F)c1 | - | 60 | - | - | - | - | - | - | - | -
SMILES | Wnt bcat act | esBAF inh | FXN GAA850 act | MITF TRPM1 HTS | Ring1 derepress | esBAF Fgf4 qPCR | esBAF Bmi1 qPCR | A549 tox SP | HepG2 cytotox SP | HEK293 cytotox SP
CC(=O)c1cccc(OCc2cc(C(=O)NCCC3=CCCCC3)no2)c1 | ? | 83 | - | - | - | - | - | - | - | -
Nc1ccc2c(c1)C(=O)c1ccc(N)cc1-2 | - | 76 | - | - | - | - | - | - | - | -
Fc1cc(Cl)cc2ccc(-c3ccccc3)nc12 | - | 56 | . | . | - | - | - | - | - | -
Cc1ccn2c(CC(C)(C)C)c(-c3ccc(F)cc3)nc2c1 | 55 | 65 | - | . | - | - | - | - | - | -
Cc1ccc2nc(N/C(=N/S(=O)(=O)c3ccc(F)cc3)c3ccccc3)sc2c1 | - | . | - | - | . | . | . | . | . | .
COc1ccc(-n2nc(C(=O)NCC(=O)N3CCN(c4ccccc4F)CC3)c3ccccc3c2=O)cc1 | - | - | - | ? | - | ? | - | - | -66 | -
CCCc1cc(C(=O)Nc2cc(C)nn2-c2ccccc2)no1 | - | - | - | . | . | . | . | . | . | .
C/C(=N\NC(=O)c1c(Cl)c(C)nn1C)c1ccc(NC(=O)C2CCC2)cc1 | - | - | - | - | . | . | . | . | . | .
CCOC(=O)c1sc(NC(=O)c2ccc(=O)[nH]c2)nc1C | - | - | - | - | . | . | . | . | . | .
O=C1N=C(N2CCCCC2)S/C1=C\c1ccc(Cl)cc1 | - | - | - | . | . | . | . | . | . | .
CC1(C)Cc2c(c(N3CCCC3)nc3sc(C(=O)Nc4ccccc4)c(N)c23)CO1 | - | 59.3 | - | - | - | - | - | - | - | -
COc1ccc(C)cc1-n1nnnc1SCC1CCCO1 (configuration not stated) | . | . | - | - | . | . | . | . | . | .
O=C(Nc1ccccc1)c1cc(C2CCCN(C(=O)c3ccccc3)C2)on1 (configuration not stated) | - | 57 | - | . | - | - | - | - | - | -
C[C@@H]1CN([C@@H](C)CO)C(=O)c2cc(NS(C)(=O)=O)ccc2O[C@H]1CN(C)S(=O)(=O)c1ccccc1 | . | - | . | . | . | . | . | . | . | .
CC1(C)CNC(=O)c2sc(NC(=O)c3ccccc3)nc2C1 | - | 84 | - | 91 | - | - | - | - | - | -
O=C(CCCc1ccccn1)c1ccc(-c2ccccc2)cc1 | - | 55 | - | ? | - | ? | - | - | - | -
N=C(N)c1ccc(OCCCCCOc2ccc(C(=N)N)cc2)cc1 | - | - | - | - | . | . | . | . | . | .
C[C@@H]1CN([C@@H](C)CO)C(=O)c2cc(NC(=O)Nc3ccc4c(c3)OCO4)ccc2O[C@@H](C)CCCCO[C@@H]1CN(C)Cc1ccncc1 | . | - | . | . | . | . | . | . | . | .
CCOC(=O)C1CCCN(c2ncnc3c2cnn3-c2cccc(C)c2)C1 (configuration not stated) | . | - | - | - | . | . | . | . | . | .
Cc1ccc(SCCN2CCC(C)CCC2=O)cc1 (configuration not stated) | - | 82.7 | - | ? | - | ? | - | - | - | -
CC(C)c1ccc(NC(=O)c2ccc3snnc3c2)cc1 | - | 71.7 | - | - | - | - | - | - | - | -
CC(C)=CCC/C(C)=C/CNC(=O)C[C@H]1C[C@H](C(=O)N2CCCCC2)[C@@]2(CCc3ccccc3)c3[nH]c4ccc(Cl)cc4c3CCN2C1=O | - | - | - | - | . | . | . | . | . | .

Screens deposited in PubChem by several laboratories.
